Compound activity as filed in PubChem.
Sfp inh – Sfp phosphopantetheinyl transferase inhibition. Q9F4F7. Biochemical Sfp PPTase activity, qHTS. Potency, µM, for inactives: largest response in the series, negative = inhibition, usual class: inhibitors. actives 3.5% (n = 310,000). AID 1490;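 also: the enzyme is Sfp with the accession as filed and its product quenches rhodamine fluorescence; 0% = enzyme reaction without inhibitor and -100% = no enzyme wells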
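With Hepes-Na pH 7.6 buffer containing 10 mM MgCl2, Sfp (15 nM) modified BHQ-2-YbbR (12.5 uM) using rhodamine-CoA (5 uM). Two reads 30 minutes apart at 525/598 nm yielded each well's rate.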
HP1b binding inh – HP1-beta chromodomain-methylated histone interaction inhibition; P83916; AlphaScreen HP1-beta / biotin-H3K9me3 peptide binding; Potency, µM (doses to about 114 µM), for inactives: at the top dose activity change, negative = inhibition, hits mostly inhibitors; actives 0.56% (n = 390,000); AID 540317; also: nearly all actives have a fitted effect of over 70% in size
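Compound inhibition of the preformed complex between 50 nM HP1-beta and 50 nM biotinylated H3K9me3 peptide was read by AlphaScreen. Buffer was PBS pH 7.4 with 0.01% Tween-20. Incubations ran 30 min at room temperature, with 10 ug/mL donor/acceptor beads.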
BAZ2B block – inhibitors of human BAZ2B bromodomain. Q9UIF8. AlphaScreen BAZ2B-H3K14Ac peptide displacement. Potency, µM (series often up to 114 µM), without a hit: top-dose activity change, negative = inhibition, most hits filed as inhibitors. actives 4.4% (n = 360,000); also: % is scaled to controls: 0 for no effect and ±100 for the full control effect; nearly all actives have a fitted effect of over 60% in size
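BAZ2B 50 nM plus b-H3(5-23)K14Ac 50 nM, PBS pH 7.4/0.01% Tween-20, 30 min RT; compound added (max 110 uM), 30 min RT; streptavidin donor/Ni-chelate acceptor beads 10 ug/mL final, 20 min dark; AlphaScreen read.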
L3MBTL1 block – L3MBTL1 (human) inhibition; Q9Y468; AlphaScreen L3MBTL1–H3K9me1 peptide binding; Potency, µM (titrated, usually from 57.1 µM), for the others: at the top dose activity, negative = inhibition, hits mostly inhibitors; actives 0.66% (n = 230,000); also: % is scaled to controls: 0 for no effect and ±100 for the full control effect; nearly all actives have a fitted effect of over 60% in size
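First, the protein-peptide complex forms for 30 min at room temperature (L3MBTL1 50 nM, biotinylated H3K9me1 peptide 75 nM). Next, compounds are pin-transferred and incubated 30 min. Finally, AlphaScreen beads are added and read after 30 min.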
G9a inh – blocks human histone lysine methyltransferase G9a; Q96KQ7; G9a H3K9 monomethylation, AlphaScreen, 2 h; Potency, µM (highest dose often 102 µM), for the others: at the top dose activity, negative = inhibition, usual class: inhibitors; actives 8.8% (n = 350,000); AID 504332; also: % is scaled to controls: 0 for no effect and ±100 for the full control effect; nearly all actives have a fitted effect of over 75% in size
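AlphaScreen read-out: biotin-H3K9 peptide (500 nM) methylation by 20 nM enzyme with 20 uM SAM, 2 h at room temperature after 15 min compound preincubation; anti-monomethyl H3K9 antibody plus donor/acceptor beads, 10 min dark.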
JMJD2A Tudor inh – JMJD2A Tudor domain (human) inhibition | Potency, µM (titrated, usually from 114 µM), without a hit: top-dose activity change, negative = inhibition, most hits filed as inhibitors | AlphaScreen JMJD2A-Tudor / H3K4me3 peptide binding | actives 4.4% (n = 390,000) | O75164 | AID 504339; also: % is scaled to controls: 0 for no effect and ±100 for the full control effect; nearly all actives have a fitted effect of over 50% in size
Target sequence (O75164 whole entry, looked up, the tested form may be a part): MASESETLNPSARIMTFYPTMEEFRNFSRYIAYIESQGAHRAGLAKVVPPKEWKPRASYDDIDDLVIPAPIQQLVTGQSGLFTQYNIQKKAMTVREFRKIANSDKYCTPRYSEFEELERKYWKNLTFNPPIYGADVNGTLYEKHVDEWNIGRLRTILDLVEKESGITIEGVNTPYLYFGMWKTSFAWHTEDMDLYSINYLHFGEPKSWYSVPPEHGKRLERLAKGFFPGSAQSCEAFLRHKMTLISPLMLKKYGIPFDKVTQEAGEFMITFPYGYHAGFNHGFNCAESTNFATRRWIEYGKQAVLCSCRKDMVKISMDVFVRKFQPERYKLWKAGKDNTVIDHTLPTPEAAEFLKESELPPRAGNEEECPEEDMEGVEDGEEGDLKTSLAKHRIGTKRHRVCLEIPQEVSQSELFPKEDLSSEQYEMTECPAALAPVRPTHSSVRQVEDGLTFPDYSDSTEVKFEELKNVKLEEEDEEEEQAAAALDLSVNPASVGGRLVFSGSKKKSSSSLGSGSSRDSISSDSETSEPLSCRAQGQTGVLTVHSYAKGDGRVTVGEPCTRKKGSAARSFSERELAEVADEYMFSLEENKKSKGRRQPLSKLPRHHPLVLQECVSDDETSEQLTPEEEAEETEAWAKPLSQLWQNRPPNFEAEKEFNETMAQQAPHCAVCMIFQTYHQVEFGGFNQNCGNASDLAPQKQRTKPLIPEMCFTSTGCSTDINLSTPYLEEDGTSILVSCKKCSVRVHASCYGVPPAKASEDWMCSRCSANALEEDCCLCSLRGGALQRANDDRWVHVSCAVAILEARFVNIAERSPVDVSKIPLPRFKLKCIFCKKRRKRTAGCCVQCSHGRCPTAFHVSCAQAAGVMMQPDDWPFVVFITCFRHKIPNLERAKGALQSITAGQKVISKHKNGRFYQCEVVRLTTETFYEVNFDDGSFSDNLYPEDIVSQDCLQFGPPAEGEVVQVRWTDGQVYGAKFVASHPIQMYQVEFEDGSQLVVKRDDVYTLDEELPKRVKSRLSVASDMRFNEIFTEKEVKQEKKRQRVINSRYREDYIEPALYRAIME
Starred values were filed as active, the others as inactive; u = inconclusive; x = not tested or not shown; [ ] = dose if it differs, or a comment. Only some compounds are listed: those with a hit (about 12% of all), similar ones and a draw of the others. Calls follow the shape of the dose curve; as a rule, active = well fitted curve in the direction sought with a large enough effect; inconclusive = small, poorly fitted or top-dose-only effect, or another doubt; inactive = no such curve, though single readings can be large; an effect the other way counts as inactive or inconclusive. Potency is read from the fitted curve at half-maximal effect.

SMILES | Sfp inh | HP1b binding inh | BAZ2B block | L3MBTL1 block | G9a inh | JMJD2A Tudor inh
COc1ccc(CCn2c(=S)[nH]c(=O)c3[nH]cnc32)cc1OC | x | 53.3% | x | x | x | -6.8%
CC(=O)c1ccc(NS(=O)(=O)c2ccc(Br)s2)cc1 | x | 43.0% | 0.4% | x | 0.7%[59 µM] | 3.1%
O=C(NC1CCCCCC1)C(=S)NC1CCCCC1 | 20µM* | 32.0% | 17.2% | -17.3% | 35.5µM* | -28.1%
CCCN(Cc1ccc(N(CC)CC)cc1)CC1CC1 | 8.6% | 9.4% | u | -6.3% | u | -28.6%
CCOc1ccc(-c2nnc(SCC(=O)NC(C)(C)C)nc2-c2ccc(OCC)c(OC)c2)cc1OC | -9.8% | 14.2% | -15.4% | x | 50.1µM* | u
CC(=O)c1ccc(-c2ccc(C(=O)Nc3nc(-c4ccccn4)cs3)o2)cc1 | x | -2.7% | x | -10.2% | x | -34.1%
Cc1nc2ccccc2c(=O)n1/N=C/c1ccc2ccccc2c1O | 3.4% | 12.0% | u | 31.6µM* | 28.2µM* | u
CCOc1ccc(-c2nnc(SCC(=O)Nc3ccc(C)cc3C)o2)cc1 | x | 26.9% | -4.2% | x | -5.5%[59 µM] | 79.4µM*
CN(C)CCN(Cc1ccco1)C(=O)c1cc2c(Cl)nc3ccccc3c2s1 | 10.5% | -9.5% | -33.4% | 12.6% | u | u
O=C(C1CCN(S(=O)(=O)c2ccccc2)CC1)N1CCc2ccccc21 | u | 29.6% | -6.4% | x | x | -11.1%
CCN(c1ccccc1)S(=O)(=O)c1ccc(NC(=S)NC(=O)c2cccs2)cc1 | u | -15.2% | -12.1% | -13.5% | 5.4%[59 µM] | -27.4%
CCc1ccc(CN2CCc3nc(N4CCN(c5ccccc5F)CC4)ncc3C2)cc1 | x | 52.3% | -20.7% | x | -4.8%[12.7 µM] | -14.6%
Cc1ccc(CNC(=O)c2cn(C)c3ccc(S(=O)(=O)N(C)C4CCCCC4)cc3c2=O)cc1 | x | 8.8% | x | x | u | -19.7%
Cc1ccc(/C=N/Nc2ccnc3cc(Cl)ccc23)c(C)c1 | 44.7µM* | -1.5% | u | -8.5% | u | 22.4µM*
c1ccc(-c2cnnn2-c2ccccc2)cc1 | 12.5% | 38.1% | -27.4% | -4.8% | 33.1%[59 µM] | 3.4%
CC(C)(C)c1ccc(C(=S)N2CCN(c3ccccc3)CC2)cc1 | 50.1µM* | u | -34.3% | u | 20µM* | -35.9%
COc1cc(NC(=S)NC2CC(C)(C)NC(C)(C)C2)cc(OC)c1 | 19.5% | 25.9% | -8.0% | -2.8% | 24.2%[12.7 µM] | 1.0%
CC(Nc1nc(=S)nc(Nc2ccc(F)cc2)[nH]1)c1ccccc1 (centres undefined) | 44.7µM* | -11.4% | -13.5% | -0.7% | x | -26.2%
Nc1ccc(OCCCc2c(N)nc(N)nc2N)cc1 | 9.4% | 1.4% | -34.9% | -23.3% | u | 56.2µM*
Cc1ccc(C)c(N2CN(Cc3ccco3)CNC2=S)c1 | 17.9% | 9.3% | 2.6% | -2.1% | 18.2%[59 µM] | -24.5%
CCC(=C(c1ccc(OC)cc1)c1ccc(OC)cc1)c1cn(CC(O)CN2CCN(C)CC2)c2ccccc12 (centres undefined) | 50.1µM* | 50.1µM* | 44.7µM* | x | 39.8µM* | 28.2µM*
Cc1ccc(N=c2ssnc2Cl)cc1 | 12.6µM* | 15.8µM* | 44.7µM* | -4.4% | 1.58µM* | 31.6µM*
CC(/C=N/N1CCN(Cc2ccccc2)CC1)=C\c1ccccc1 | -5.8% | u | 50.1µM* | x | 28.2µM* | 44.7µM*
CC(=O)N1CCc2cc(C(=O)CN3CCCCC3)ccc21 | -21.3% | 36.3% | 3.3% | -0.1% | 50.1µM* | -26.4%
CCOc1ccccc1Nc1nc(-c2sc(NC(=O)c3ccc([N+](=O)[O-])cc3)nc2C)cs1 | -1.9% | x | u | -5.9% | u | x
CC(=O)N1C(C(=O)O)Cc2c([nH]c3ccccc23)C1(C)C (centres undefined) | 4.5% | 27.2% | -5.2% | -2.4% | 16.3% | -1.4%
COCCCNC(=S)NNC(=O)c1csc(C)n1 | 9.6% | 63.8% | 79.4µM* | -4.4% | 23.0% | -31.9%
CCOC(=O)C1CCCN(Cc2cccc(Cl)c2)C1 (centres undefined) | -12.0% | u | u | 5.2% | 8.91µM* | 2.82µM*
